In PubChem BioAssay AID1159580 (chemical genetic matrix, 2015):
Several values for one entry are separate records, joined by “and”; a condition that tells them apart may be missing. Equal entries are not always repeated. Screen size: about 5,500 compounds; about 2,000 (36%) were called active. About 18% were inconclusive and are not listed. Rule as the data show it: active = normalized growth mostly below about 0.91 (no sharp cut-off); inconclusive = no clear call, values can overlap the other calls; inactive = mostly above about 0.92. The list shows a part of the results.

Experiment: chemical genetic growth profiling, strain panel (AID 1159580);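 also: tested at 20 µM; growth read once vehicle control cultures reached saturation at 30 °C; 1 = growth at the plate median or of vehicle wells; lower values mean less growth of the strain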
Conditions: S. cerevisiae deletion strains, growth OD

Measured: normalized growth

COc1ccc(C(=O)/C=C/c2ccccc2)cc1
inactive: locus YAL021C, strain ccr4, stronger effect = lower value 1.01 | locus YAL026C, strain drs2, stronger effect = lower value 0.924 | locus YAL030W, strain snc1, stronger effect = lower value 0.951 | locus YBL061C, strain skt5, stronger effect = lower value 0.947 | locus YBR171W, strain sec66, stronger effect = lower value 0.939 | locus YBR229C, strain ROT2, stronger effect = lower value 0.991 | locus YBR231C, strain swc5, stronger effect = lower value 0.927 | locus YBR279W, strain paf1, stronger effect = lower value 0.951 | locus YCL069W, strain vba3, stronger effect = lower value 0.944 | locus YCR088W, strain abp1, stronger effect = lower value 0.965 | locus YDL005C, strain med2, stronger effect = lower value 0.992 | locus YDL035C, strain GPR1, stronger effect = lower value 0.921 | locus YDL040C, strain nat1, stronger effect = lower value 1.01 | locus YDL101C, strain DUN1, stronger effect = lower value 0.941 | locus YDL185W, strain tfp1, stronger effect = lower value 0.942 | locus YDR001C, strain nth1, stronger effect = lower value 0.982 | locus YDR069C, strain doa4, stronger effect = lower value 0.995 | locus YDR150W, strain NUM1, stronger effect = lower value 1.01 | locus YDR159W, strain sac3, stronger effect = lower value 0.956 | locus YDR162C, strain NBP2, stronger effect = lower value 0.965 | locus YDR195W, strain ref2 1.1 | locus YDR297W, strain sur2, stronger effect = lower value 0.939 | locus YDR334W, strain swr1, stronger effect = lower value 0.999 | locus YDR388W, stronger effect = lower value 0.955 | locus YEL037C, strain rad23, stronger effect = lower value 0.982 | locus YER015W, strain faa2, stronger effect = lower value 0.956 | locus YER111C, strain swi4, stronger effect = lower value 0.968 | locus YER167W, strain BCK2, stronger effect = lower value 0.994 | locus YFR010W, strain ubp6, stronger effect = lower value 0.96 | locus YGL167C, strain pmr1, stronger effect = lower value 0.971 | locus YHR013C, strain ard1, stronger effect = lower value 0.947 | locus YHR027C, strain rpn1, stronger effect = lower value 0.939 | locus YHR079C, strain IRE1 (second series), stronger effect = lower value 0.932 | locus YHR094C, strain hxt1, stronger effect = lower value 0.941 | locus YIL066C, strain RNR3, stronger effect = lower value 0.919 | locus YIL073C, strain SPO22, stronger effect = lower value 0.889 | locus YIL125W, strain kgd1, stronger effect = lower value 0.985 | locus YJL092W, strain hpr5, stronger effect = lower value 0.965 | locus YJL115W, strain asf1, stronger effect = lower value 0.984 | locus YJL134W, strain LCB3, stronger effect = lower value 0.99 | locus YJL154C, strain vps35, stronger effect = lower value 0.995 | locus YJL168C, strain set2, stronger effect = lower value 0.959 | locus YJL187C, strain SWE1 (second series), stronger effect = lower value 0.908
active: locus YBR009C, strain hhf1, stronger effect = lower value 0.825 | locus YBR021W, strain FUR4, stronger effect = lower value 0.782 | locus YBR023C, strain chs3, stronger effect = lower value 0.911 | locus YCL011C, strain gbp2, stronger effect = lower value 0.902 | locus YCL016C, strain dcc1, stronger effect = lower value 0.876 | locus YCL029C, strain bik1, stronger effect = lower value 0.822 | locus YCL061C, strain MRC1, stronger effect = lower value 0.846 | locus YDL074C, strain BRE1, stronger effect = lower value 0.738 | locus YDL192W, strain arf1, stronger effect = lower value 0.832 | locus YDR101C, strain arx1, stronger effect = lower value 0.867 | locus YDR137W, strain rgp1, stronger effect = lower value 0.845 | locus YDR318W, strain mcm21, stronger effect = lower value 0.798 | locus YDR335W, strain msn5, stronger effect = lower value 0.889 | locus YDR392W, strain spt3, stronger effect = lower value 0.194 | locus YDR502C, strain sam2, stronger effect = lower value 0.787 | locus YEL003W, strain gim4, stronger effect = lower value 0.856 | locus YEL061C, strain CIN8 (second series), stronger effect = lower value 0.844 | locus YER016W, strain bim1, stronger effect = lower value 0.91 | locus YER110C, stronger effect = lower value 0.873 | locus YER155C, strain BEM2 (second series), stronger effect = lower value 0.268 | locus YER155C, strain BEM2, stronger effect = lower value 0.686 | locus YGL078C, strain dbp3, stronger effect = lower value 0.906 | locus YGL086W, strain mad1, stronger effect = lower value 0.779 | locus YGL173C, strain kem1, stronger effect = lower value 0.889 | locus YGL227W, strain vid30, stronger effect = lower value 0.892 | locus YGL240W, strain doc1, stronger effect = lower value 0.762 | locus YGL248W, strain PDE1, stronger effect = lower value 0.824 | locus YGL253W, strain hxk2, stronger effect = lower value 0.908 | locus YGR135W, strain pre9, stronger effect = lower value 0.696 | locus YGR252W, strain gcn5, stronger effect = lower value 0.629 | locus YHR079C, strain IRE1, stronger effect = lower value 0.756 | locus YHR129C, strain ARP1, stronger effect = lower value 0.87 | locus YHR142W, strain chs7, stronger effect = lower value 0.767 | locus YHR200W, strain rpn10, stronger effect = lower value 0.866 | locus YIR030C, strain dcg1, stronger effect = lower value 0.888 | locus YJL095W, strain BCK1 (second series), stronger effect = lower value 0.886 | locus YJL095W, strain BCK1, stronger effect = lower value 0.544 and 0.84 | locus YJL129C, strain trk1, stronger effect = lower value 0.859 | locus YJL164C, strain tpk1, stronger effect = lower value 0.887 | locus YJL166W, strain qcr8, stronger effect = lower value 0.746
0.95 (inactive) and 0.812 (active): locus YHR030C, strain SLT2, stronger effect = lower value
